We go through 9 molecules from PubChem BioAssay (NCI).

Common to all, as to assay: NCI-60 one-dose screen, 48 h (100 = growth as untreated, 0 = no growth, -100 = all killed)
In one assay the test system is HT29 colon. Particulars: 10 µM.
A further assay concerns SNB-75 CNS. To be noted: 10 µM.
For a further assay, the system named is SNB-19 CNS. Particulars: 10 µM.
A further assay has as its system PC-3 prostate. To be noted: 10 µM.
The next assay has as its system SK-MEL-5 melanoma. Particulars: 10 µM.
The next assay concerns UACC-62 melanoma.
Another assay relates to LOX IMVI melanoma. Particulars: 10 µM.
The subject of the next assay is SK-MEL-28 melanoma. Particulars: 10 µM.
Another assay relates to SN12C renal. To be noted: 10 µM.
For another assay, the system named is UO-31 renal. Particulars: 10 µM.
In another assay the test system is TK-10 renal.
For another assay, the system named is ACHN renal. Particulars: 10 µM.
The next assay deals with CAKI-1 renal. Particulars: 10 µM.
In the next assay the test system is A498 renal. To be noted: 10 µM.
Another assay deals with MOLT-4 leukemia. Particulars: 10 µM.
The test system of another assay is RPMI-8226 leukemia. Particulars: 10 µM.
The next assay deals with U251 CNS. To be noted: 10 µM.
For another assay, the system named is SK-MEL-2 melanoma. To be noted: 10 µM.
Another assay has as its system EKVX NSCLC. Particulars: 10 µM.
The next assay has as its system CCRF-CEM leukemia. Particulars: 10 µM.

Molecules are shown by their SMILES. “And” between values parts separate entries of the source, which are not always exact repeats. Equal values may be shown once. The panel holds about 83,000 compounds, 20% with a hit somewhere; the sample as a whole holds those more often.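 Values shown are percent growth following 48 h exposure of cells in 96-well plates to a single concentration of compound; below 10 was considered active.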 Values without a mark were called inactive. The source made the active and inactive calls.

Take `N#C/C(=C1C=C/C(=N\O)C(Cl)=C\1)c1ccccc1`: the growth is 23% with HT29 colon; 59.4% in the assay on SNB-75 CNS; 80.5% with SNB-19 CNS; 14.5% in the assay with PC-3 prostate; 46.8% in the assay with SK-MEL-5 melanoma; 26.2% in the assay on UACC-62 melanoma (10 µM). The growth in the assay with LOX IMVI melanoma is 1.14% (active); in the assay with SK-MEL-28 melanoma, 68.9%; in the assay on SN12C renal it was 34.8%; with UO-31 renal it was 34%; in the assay with TK-10 renal (10 µM), 53.1%; with ACHN renal, 25.7%. The growth in the assay on CAKI-1 renal is 5.29% (active); in the assay with A498 renal, 86.5%; with MOLT-4 leukemia, 33.6%; in the assay with RPMI-8226 leukemia, 27.3%.

Consider `Cc1cnc(/C=N\NC(N)=S)c2cccc(N)c12`, for which the growth in the assay on HT29 colon was 35.8%; in the assay on SNB-75 CNS, -2.85% (active); in the assay on SNB-19 CNS, 24%; in the assay with U251 CNS, 25%; with PC-3 prostate, 29%; in the assay on SK-MEL-5 melanoma, 54.8%. Besides, the growth is -15.7% (active) with UACC-62 melanoma (10 µM); 6.91% (active) in the assay on LOX IMVI melanoma; 34.5% in the assay with SK-MEL-28 melanoma; -6.16% (active) in the assay on SK-MEL-2 melanoma; 29.5% in the assay on EKVX NSCLC; -12.9% (active) in the assay on SN12C renal. Also, the growth in the assay with UO-31 renal is 1.67% (active); in the assay on TK-10 renal (10 µM), 19.6%; with ACHN renal, 10.2%; in the assay with CAKI-1 renal, 2.66% (active); in the assay with A498 renal, 12.4%; in the assay with CCRF-CEM leukemia, -28.1% (active). Moreover, the growth is -13.8% (active) with MOLT-4 leukemia and -9.76% (active) in the assay on RPMI-8226 leukemia.

Turning to `Cc1ccc2nc(N/N=C/c3ccc(C)s3)cc(C)c2c1`, the growth is -99.1% (active) and -100% (active) in the assay on UACC-62 melanoma (100 µM); -96.6% (active) and -100% (active) in the assay with TK-10 renal (100 µM).

For `S=c1[nH]nc(Cc2ccccc2)c(=S)[nH]1`, the growth was 97.4% in the assay with HT29 colon; 92.8% in the assay on SNB-75 CNS; 109% in the assay with SNB-19 CNS; 100% in the assay with U251 CNS; 89.1% in the assay with PC-3 prostate; 110% with SK-MEL-5 melanoma. Further, the growth was 110% in the assay with UACC-62 melanoma (10 µM); 94.4% in the assay on LOX IMVI melanoma; 114% in the assay with SK-MEL-28 melanoma; 104% with SK-MEL-2 melanoma; 97.8% with EKVX NSCLC; 113% with SN12C renal. Further, the growth was 76.3% with UO-31 renal; 99.7% in the assay with TK-10 renal (10 µM); 107% in the assay with ACHN renal; 97.6% in the assay with CAKI-1 renal; 68.9% in the assay on A498 renal; 104% in the assay on CCRF-CEM leukemia. Moreover, the growth is 106% in the assay with MOLT-4 leukemia and 97.2% in the assay on RPMI-8226 leukemia.

For `CCCCCCCCCCCCCCCCCN`, the growth in the assay on HT29 colon is 98.9%; in the assay with SNB-75 CNS it was 92.6%; in the assay on SNB-19 CNS, 102%; with U251 CNS, 96.3%; in the assay with PC-3 prostate, 92.3%; in the assay on SK-MEL-5 melanoma it was 103%. The growth is 102% in the assay on UACC-62 melanoma (10 µM); 102% in the assay with LOX IMVI melanoma; 101% in the assay on SK-MEL-28 melanoma; 110% in the assay with SK-MEL-2 melanoma; 96.8% in the assay on SN12C renal; 87.6% in the assay with UO-31 renal. The growth is 102% in the assay with TK-10 renal (10 µM); 97% in the assay with ACHN renal; 91.1% in the assay with CAKI-1 renal; 104% in the assay with A498 renal; 102% in the assay on CCRF-CEM leukemia; 104% in the assay on MOLT-4 leukemia. In the assay on RPMI-8226 leukemia, the growth is 107%.

Regarding `O=C(/C(=C/c1ccccc1)CBr)c1ccccc1`, the growth is 83.7% in the assay with HT29 colon; 48.6% in the assay with SNB-75 CNS; 90.9% in the assay with SNB-19 CNS; 78.6% with U251 CNS; 74.8% in the assay with PC-3 prostate; 87.7% with SK-MEL-5 melanoma. For the same molecule, the growth in the assay on UACC-62 melanoma (10 µM) is 72.7%; with LOX IMVI melanoma, 44.3%; in the assay on SK-MEL-28 melanoma, 94.4%; in the assay on SK-MEL-2 melanoma, 93.4%; in the assay with EKVX NSCLC, 82.1%; in the assay with SN12C renal, 71.4%. Moreover, the growth with UO-31 renal was 69.9%; in the assay on TK-10 renal (10 µM), 116%; in the assay on ACHN renal it was 70%; in the assay on CAKI-1 renal it was 60.1%; in the assay on A498 renal it was 128%; with CCRF-CEM leukemia, -4.28% (active). Further, the figures for the growth with MOLT-4 leukemia and with RPMI-8226 leukemia were -3.18% (active) and 16.9%, respectively.

`BrC/C=C/C[P+](c1ccccc1)(c1ccccc1)c1ccccc1`: the growth in the assay with HT29 colon was 60%; in the assay on SNB-19 CNS, 46.6%; in the assay with U251 CNS it was 18.2%; with PC-3 prostate, 22.4%; in the assay on SK-MEL-5 melanoma, 53.9%; in the assay on UACC-62 melanoma (10 µM) it was 52.8%. The growth is 2.3% (active) with LOX IMVI melanoma; 53.2% in the assay with SK-MEL-28 melanoma; 78.7% in the assay on SK-MEL-2 melanoma; 70.2% with EKVX NSCLC; 64.4% in the assay on SN12C renal; 66.2% in the assay with UO-31 renal. In addition, the growth with TK-10 renal (10 µM) was 48.7%; in the assay with ACHN renal, 43.4%; in the assay with CAKI-1 renal, 103%; with A498 renal it was 72.9%; in the assay on CCRF-CEM leukemia it was 37.9%; in the assay on MOLT-4 leukemia it was 79.7%. Further, the growth in the assay on RPMI-8226 leukemia was 4.56% (active).

As for `COc1cc(C(C)(C)C)cc(OC)c1C(O)(c1c(OC)cc(C(C)(C)C)cc1OC)c1c(OC)cc(C(C)(C)C)cc1OC`, the growth was -100% (active) with HT29 colon; -94.1% (active) in the assay with SNB-75 CNS; -96.1% (active) in the assay on SNB-19 CNS; -91.6% (active) in the assay with U251 CNS; -86.8% (active) in the assay with PC-3 prostate; -93.7% (active) with SK-MEL-5 melanoma. For the same molecule, the growth in the assay with UACC-62 melanoma (10 µM) was -86.3% (active); with LOX IMVI melanoma it was -69.2% (active); in the assay with SK-MEL-28 melanoma it was -99.4% (active); in the assay with SK-MEL-2 melanoma, -59.1% (active); in the assay on EKVX NSCLC, -50.5% (active); in the assay on SN12C renal it was -80.2% (active). In addition, the growth in the assay on UO-31 renal is -75.7% (active); with TK-10 renal (10 µM), -90.8% (active); with ACHN renal, -93% (active); in the assay on CAKI-1 renal, -69.1% (active); in the assay on A498 renal, -79.4% (active); with CCRF-CEM leukemia, -68% (active). Also, the results for the growth with MOLT-4 leukemia and in the assay on RPMI-8226 leukemia were -81% (active) and -27.1% (active), respectively.

In the case of `CSc1ccc2c(c1)C(N1CCN(C)CC1)Cc1ccccc1S2` (stereo not given), the growth in the assay on HT29 colon was -15.9% (active); with SNB-75 CNS, 0.687% (active); in the assay with SNB-19 CNS it was 54.7%; with U251 CNS it was 33.3%; in the assay with PC-3 prostate it was 26.5%; in the assay on SK-MEL-5 melanoma it was -86.6% (active). In addition, the growth is -69.5% (active) in the assay with UACC-62 melanoma (10 µM); -5.64% (active) in the assay on LOX IMVI melanoma; -63.8% (active) with SK-MEL-28 melanoma; 55.9% in the assay on EKVX NSCLC; 35.6% with SN12C renal; 15.5% in the assay on UO-31 renal. The growth is 43.1% in the assay on TK-10 renal (10 µM); 12% in the assay on ACHN renal; 19.5% with CAKI-1 renal; 16.4% with A498 renal; 31.7% with CCRF-CEM leukemia; -23.3% (active) with MOLT-4 leukemia. Moreover, the growth in the assay on RPMI-8226 leukemia was 24.3%.
